# This is a sample that favours compounds with a hit; in the whole collection about 3% have one here.
# BH1578 lux ind – induces V. cholerae light production without autoinducers | V. cholerae BH1578 lux reporter, luminescence, 6 h | activation, % at 18.7 µM | 0.16% of 350,000 active; in the data active = activation mostly above about 9.7%, no sharp cut-off
# FBA Mtb inh – inhibits M. tuberculosis FBA enzyme; P9WQA3; purified M. tuberculosis FBA, fluorescence read-out; inhibition, % at 1 µM; 2.3% of 360,000 active; AID 588726; in the data active = inhibition above about 27%;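 also: 0% = vehicle and 100% = reference inhibitor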
# Target sequence (P9WQA3 whole entry, looked up): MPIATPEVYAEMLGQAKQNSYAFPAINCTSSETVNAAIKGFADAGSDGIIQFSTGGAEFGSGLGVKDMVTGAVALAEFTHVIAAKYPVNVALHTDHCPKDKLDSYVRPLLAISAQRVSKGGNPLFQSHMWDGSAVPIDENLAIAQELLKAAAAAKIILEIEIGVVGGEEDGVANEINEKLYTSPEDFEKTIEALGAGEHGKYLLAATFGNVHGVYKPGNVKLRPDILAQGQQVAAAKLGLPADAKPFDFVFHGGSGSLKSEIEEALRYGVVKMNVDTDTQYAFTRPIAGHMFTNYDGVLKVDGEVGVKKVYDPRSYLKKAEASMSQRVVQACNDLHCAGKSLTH
# Mtb BioA inh – BioA (M. tuberculosis) enzyme inhibition | purified M. tuberculosis BioA enzyme, plate reader | 0.096% of 360,000 active | inhibition, % at 9.99 µM; in the data active = inhibition above about 40%
# GDH-TPI counter – GDH-TPI coupled enzyme inhibition counter-screen | GDH-TPI coupled enzyme counterscreen, NADH absorbance | inhibition, % at 4.8 µM | 1.2% of 360,000 active | AID 588335; in the data active = inhibition above about 30%;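 also: 0% = DMSO wells and 100% = wells lacking the enzyme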
# * = called active by the depositor; i = inactive; nt = not tested or not shown; + = active, no number.
SMILES,BH1578 lux ind,FBA Mtb inh,Mtb BioA inh,GDH-TPI counter
CO[C@H]1CN(C)C(=O)c2cc(NS(=O)(=O)CC(F)(F)F)ccc2OC[C@@H](C)N(Cc2ccccn2)C[C@@H]1C,nt,nt,-3,nt
COc1ccc(C(=O)OCC(=O)NC2CCCC2)cc1OC,-8,2,-2,5
CCCCn1c(O)c(/C=N/NC(=O)c2ccncc2)c(=O)[nH]c1=O,i,1,0,46*
O=C(N/N=C/c1c[nH]c2ccc(Br)cc12)C1CC1,0,10,nt,32*
Cc1ccc(-n2nc3c(N4CCC(C(=O)N5CCN(C)CC5)CC4)nnc(C)c3c2C)cc1,0,5,35,4
CSc1ccc(/C=C2\CCn3c2nc2cc(C(=O)O)ccc2c3=O)cc1,-1,7,20,63*
Cc1ccc(-c2c(C(=O)N/N=C/c3c[nH]c4ccccc34)nnn2-c2nonc2N)cc1,i,4,0,47*
C=C(C)n1c(=O)n(Cc2ccc(C)cc2)c2ccccc21,-1,0,0,-2
CCOC(=O)c1cc2c(C)nn(-c3ccccc3)c2s1,1,16,0,-1
COc1ccccc1C(=O)NCC(=O)N=Nc1c(O)n(C(C)C)c2ccccc12,0,1,1,31*
C[C@H]1CN([C@@H](C)CO)S(=O)(=O)c2ccc(-c3ccncc3)cc2O[C@H]1CN(C)C,nt,nt,1,nt
C[C@@H]1CN([C@@H](C)CO)C(=O)c2cc(C#CCN(C)C)cnc2O[C@H]1CN(C)C(=O)NC1CCCCC1,nt,nt,1,nt
CSc1ccc(-c2nc3cnccn3c2Nc2ccc3c(c2)OCO3)cc1,-2,3,61*,24
COc1ccc(CCNC(=O)C2CCN(C(=O)c3cccs3)CC2)cc1,0,2,nt,-11
CN(C)CCCNC(=O)C[C@H]1C=C[C@H](NC(=O)Cc2cccnc2)[C@H](CO)O1,nt,nt,2,nt
CC(=O)c1sc2nc(-c3cccs3)cc(C(F)(F)F)c2c1N,nt,+,-1,18
CCCCN(C)CCNC(=O)c1cc2cc3ccc(OC)cc3nc2o1,-1,+,0,24
Cc1cccc(Nc2nc(N)c(C#N)c(CC#N)c2C#N)c1,0,0,0,64*
Nc1nc2ccccc2n1/N=C/c1ccc(Br)cc1,-5,0,0,16
O=C(N/N=C/c1c(Cl)nc2ccccn2c1=O)c1cccnc1,i,17,19,31*
CC(C)c1ccc2oc(-c3ccc(N)cc3)nc2c1,2,191*,-1,29
Cc1cccc(C2CC(c3ccccc3)=NN2c2ccc(S(N)(=O)=O)cc2)c1 (configuration not stated),-1,+,0,12
C[C@@H]1CN([C@H](C)CO)C(=O)Cc2cc(NS(=O)(=O)c3cn(C)cn3)ccc2O[C@@H]1CN(C)Cc1ccc(Cl)c(Cl)c1,nt,nt,1,nt
O=C(NCCCN1CCOCC1)c1ccc2c(c1)N(Cc1ccccc1)CCS2,-1,119*,0,0
CCn1c(C(=O)NCCCc2ccccc2)cc2sccc21,0,1,-1,6
SMILES,BH1578 lux ind,FBA Mtb inh,Mtb BioA inh,GDH-TPI counter
O=C(NCc1ccc2c(c1)OCO2)c1ccc(Br)o1,i,3,1,-5
COc1cc(COc2ccc3c(C)c(CCC(=O)O)c(=O)oc3c2)cc(OC)c1OC,0,19,1,14
Cc1cccn2c(=O)c3cc(C(=O)NC4CCCC4)c(=N)n(CC4CCCO4)c3nc12 (configuration not stated),0,+,-1,8
COc1ccc(-c2cc(C(=O)N3CCCCC3)c3ccccc3n2)cc1OC,0,7,3,21
N#Cc1nc(COc2ccccc2F)oc1NCc1ccc(F)cc1,0,-2,0,0
CC(C)C#Cc1ccc2c(c1)O[C@H](CN(C)C(=O)C1CCCCC1)[C@@H](C)CN([C@@H](C)CO)S2(=O)=O,nt,nt,1,nt
O=c1oc2ccccc2cc1-c1nc2c(s1)CCCC2,-1,139*,1,13
CSCCC(NC(C)=O)C(=O)Oc1ccc2c3c(c(=O)oc2c1)CCCC3 (configuration not stated),1,+,0,6
COc1cccc(-c2ccc3c(c2)[C@@H]2[C@@H](CCN2C(=O)Nc2ccccc2OC)[C@@H](CO)N3C)c1,nt,nt,1,nt
CO[C@H]1CN(C)C(=O)c2ccc(NS(=O)(=O)C3CCCCC3)cc2OC[C@@H](C)NC[C@H]1C,nt,nt,-1,nt
Cc1ccc(S(=O)(=O)NCC[C@@H]2CC[C@H](NC(=O)c3ccccn3)[C@@H](CO)O2)cc1,nt,nt,-2,nt
O=C(C[C@H]1CC[C@@H](NC(=O)c2cnccn2)[C@@H](CO)O1)NCc1ccccc1F,nt,nt,-1,nt
NC(=O)c1ccccc1NC(=O)COc1ccc(Cl)cc1,i,1,-1,-3
CC(Oc1cc2oc(=O)cc(-c3ccccc3)c2cc1Cl)C(=O)NCC1CCC(C(=O)O)CC1 (configuration not stated),-1,6,2,28
COc1ccc(S(=O)(=O)Nc2nc3ccccc3nc2NCC2CCCO2)cc1 (configuration not stated),0,27*,nt,25
CCN(CC)Cc1c(O)c(Cl)cc2c(C)cc(=O)oc12,0,+,nt,10
O=C(Nc1ccc(-c2nc3ccccc3o2)cc1)c1ccc2c(c1)OCO2,0,1,-1,36*
COc1cc(C(=O)N/C(=C\c2cn(C)c3ccccc23)C(=O)NCCN2CCOCC2)cc(OC)c1OC,3,-2,0,41*
c1cnn2c(-c3ccc4c(c3)CCO4)cnc2c1,0,2,12,4
COc1ccc(S(=O)(=O)Nc2ccc3c(c2)C(=O)N([C@H](C)CO)C[C@H](C)[C@H](CN(C)S(=O)(=O)c2ccc(C)cc2)OCCCC[C@@H](C)O3)cc1,nt,nt,-4,nt
O=C(CN1C(=O)S/C(=C\c2ccc(C(=O)O)cc2)C1=O)Nc1ccccc1,i,0,0,35*
CCN(CC)CCN(Cc1cc2cc3c(cc2[nH]c1=O)OCCO3)C(=S)NCCCN(C)C,i,12,-3,2
Cc1ccc(S(=O)(=O)C(C#N)c2nc3ccccc3nc2N2CCCC2)cc1 (configuration not stated),i,128*,nt,11
CCCn1c(=O)c2[nH]c(-c3ccc(S(=O)(=O)O)cc3)nc2n(CCC)c1=O,-1,+,0,9
COc1ccc(N=c2oc3cc(O)ccc3cc2C(=O)NCC2CCCO2)c(OC)c1 (configuration not stated),0,+,11,32*
SMILES,BH1578 lux ind,FBA Mtb inh,Mtb BioA inh,GDH-TPI counter
CCOc1cc2[nH]c(=S)n(CCOC)c(=O)c2cc1OCC,0,1,2,33*
Cc1cc(C(=O)Nc2sc3c(c2C#N)CCC3)no1,0,-4,-1,13
C[C@@H]1CN([C@@H](C)CO)C(=O)c2cc(NC(=O)Nc3ccc(C(F)(F)F)cc3)ccc2O[C@@H]1CN(C)C,nt,nt,2,nt
COc1ccc(OC)c(-n2c(O)c(C=Nc3c(C)n(C)n(-c4ccccc4)c3=O)c(=O)[nH]c2=O)c1,0,5,nt,19
C=CCn1c(=N)c(C(=O)NCCCOC)cc2c(=O)n3cc(C)ccc3nc21,0,+,-4,14
Cc1nn(Cc2ccc(F)cc2)c(Cl)c1/C=N/NC(=O)c1cccnc1,i,-1,98*,3
C[C@H]1CN([C@@H](C)CO)C(=O)Cc2cc(NS(=O)(=O)c3ccccc3)ccc2O[C@H]1CN(C)Cc1ccncc1,nt,nt,-1,nt
C[C@@H]1CN([C@H](C)CO)S(=O)(=O)c2ccc(C#Cc3ccccc3F)cc2O[C@H]1CN(C)C,nt,nt,0,nt
